# Columns and labels:
# [1] = system: U-2932; assay: growth inhibition by drug alone (1 - RLU/untreated control) (fraction); higher = stronger inhibition; settings: 177Lu-lilotomab satetraxetan 0 ug/ml
# Summary of the method: (§1)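 Compound doses on the pre-printed Selleck Cambridge Cancer Compound library plates were 10/100 nM for RIVA cells and 10/1,000 nM for U-2932 cells, seeded at 3,000 cells/well. Before seeding, cells were washed after 18 h with or without a radiolabelled anti-CD37 antibody conjugate (~600 MBq/mg; 0.5 µg/ml RIVA, 1 µg/ml U-2932). Growth inhibition was derived from RealTime-Glo luminescence relative to untreated no-drug control wells. Readings were taken daily starting on day 3, each after 1 h at 37°C, and each well's RLU was divided by the mean of 48 such wells per plate and subtracted from 1.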
# [2] = system: RIVA; assay: as above; settings: 177Lu-lilotomab satetraxetan 0 ug/ml
# Summary of the method: as §1
# [3] = system: U-2932; assay: growth inhibition by drug plus 177Lu-lilotomab satetraxetan (1 - RLU/untreated control) (fraction); higher = stronger inhibition; settings: 177Lu-lilotomab satetraxetan 1 ug/ml
# Summary of the method: as §1
# [4] = system: RIVA; assay: as above; settings: 177Lu-lilotomab satetraxetan 0.5 ug/ml
# Summary of the method: as §1
SMILES,"growth inhibition by drug alone ([1]; 10 nM, time (day): 3)","growth inhibition by drug alone ([1]; 10 nM, time (day): 4)","growth inhibition by drug alone ([1]; 10 nM, time (day): 5)","growth inhibition by drug alone ([1]; 10 nM, time (day): 6)","growth inhibition by drug alone ([1]; 1000 nM, time (day): 3)","growth inhibition by drug alone ([1]; 1000 nM, time (day): 4)","growth inhibition by drug alone ([1]; 1000 nM, time (day): 5)","growth inhibition by drug alone ([1]; 1000 nM, time (day): 6)","growth inhibition by drug alone ([2]; 10 nM, time (day): 3)","growth inhibition by drug alone ([2]; 10 nM, time (day): 4)","growth inhibition by drug alone ([2]; 10 nM, time (day): 5)","growth inhibition by drug alone ([2]; 10 nM, time (day): 6)","growth inhibition by drug alone ([2]; 100 nM, time (day): 3)","growth inhibition by drug alone ([2]; 100 nM, time (day): 4)","growth inhibition by drug alone ([2]; 100 nM, time (day): 5)","growth inhibition by drug alone ([2]; 100 nM, time (day): 6)","growth inhibition by drug plus 177Lu-lilotomab satetraxetan ([3]; 10 nM, time (day): 3)","growth inhibition by drug plus 177Lu-lilotomab satetraxetan ([3]; 10 nM, time (day): 4)","growth inhibition by drug plus 177Lu-lilotomab satetraxetan ([3]; 10 nM, time (day): 5)","growth inhibition by drug plus 177Lu-lilotomab satetraxetan ([3]; 10 nM, time (day): 6)","growth inhibition by drug plus 177Lu-lilotomab satetraxetan ([3]; 1000 nM, time (day): 3)","growth inhibition by drug plus 177Lu-lilotomab satetraxetan ([3]; 1000 nM, time (day): 4)","growth inhibition by drug plus 177Lu-lilotomab satetraxetan ([3]; 1000 nM, time (day): 5)","growth inhibition by drug plus 177Lu-lilotomab satetraxetan ([3]; 1000 nM, time (day): 6)","growth inhibition by drug plus 177Lu-lilotomab satetraxetan ([4]; 10 nM, time (day): 3)","growth inhibition by drug plus 177Lu-lilotomab satetraxetan ([4]; 10 nM, time (day): 4)","growth inhibition by drug plus 177Lu-lilotomab satetraxetan ([4]; 10 nM, time (day): 5)","growth inhibition by drug plus 177Lu-lilotomab satetraxetan ([4]; 10 nM, time (day): 6)","growth inhibition by drug plus 177Lu-lilotomab satetraxetan ([4]; 100 nM, time (day): 3)","growth inhibition by drug plus 177Lu-lilotomab satetraxetan ([4]; 100 nM, time (day): 4)","growth inhibition by drug plus 177Lu-lilotomab satetraxetan ([4]; 100 nM, time (day): 5)","growth inhibition by drug plus 177Lu-lilotomab satetraxetan ([4]; 100 nM, time (day): 6)"
CC1(CN2CCC(n3c(=O)[nH]c4ccccc43)CC2)OCc2ccccc2-n2cccc21 (centres undefined),-0.00689,-0.027,-0.0586,-0.0906,-0.241,-0.0399,-0.126,-0.115,-0.0853,-0.102,-0.143,-0.225,-0.307,-0.303,-0.319,-0.374,-0.0386,0.0346,0.0781,0.0987,-0.0292,0.0476,0.0675,0.175,0.576,0.59,0.612,0.612,0.521,0.568,0.6,0.609
C[C@@H](N)[C@H]1CC[C@H](C(=O)Nc2ccncc2)CC1,-0.00242,-0.0313,-0.0598,-0.119,-0.0269,-0.0273,-0.115,-0.0522,-0.062,-0.109,-0.134,-0.231,-0.413,-0.366,-0.399,-0.522,-0.0365,0.0334,0.0633,0.082,-0.014,0.0434,0.0766,0.194,0.59,0.588,0.605,0.619,0.339,0.452,0.463,0.469

# — the supplement of paper PMC6897291
